CYP2C9 inhib – blockers of cytochrome P450 2C9 activity – biochemical, luminescence, ADME assay, primary screen. CYP2C9 Supersomes, luciferin-H conversion. 20% of 96,000 active. inhibition, % at 5 µM;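 active means blocking of liver enzyme CYP2C9 beyond about 50% at 5 µM, limit read from the data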
Target sequence (P11712 whole entry, looked up): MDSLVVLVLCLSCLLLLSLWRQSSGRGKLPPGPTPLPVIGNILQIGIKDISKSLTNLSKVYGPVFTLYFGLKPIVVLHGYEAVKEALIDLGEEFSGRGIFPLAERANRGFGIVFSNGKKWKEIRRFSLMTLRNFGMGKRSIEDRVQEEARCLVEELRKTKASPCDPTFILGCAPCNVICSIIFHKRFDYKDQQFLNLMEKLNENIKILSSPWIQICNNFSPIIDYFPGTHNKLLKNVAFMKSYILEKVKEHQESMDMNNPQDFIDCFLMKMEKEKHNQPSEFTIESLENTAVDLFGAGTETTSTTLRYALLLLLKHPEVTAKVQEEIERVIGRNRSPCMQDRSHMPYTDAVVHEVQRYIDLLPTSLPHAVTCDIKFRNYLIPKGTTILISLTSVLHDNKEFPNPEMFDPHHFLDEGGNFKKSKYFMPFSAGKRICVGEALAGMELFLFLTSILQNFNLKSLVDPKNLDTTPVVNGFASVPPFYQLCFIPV
PostGolgi ctrl – growth inhibition of yeast control strain, primary screen, counter-screen for post-Golgi transport modulator project. efflux-deficient yeast background strain, growth absorbance A615, 16 h. inhibition, % at 10 µM. 5% of 98,000 active. AID 738, 2007
CYP2C19 inhib – blockers of cytochrome P450 2C19 activity – biochemical, luminescence, ADME assay, primary screen; CYP2C19 Supersomes, luciferin-H EGE luminescence, 30 min; inhibition, % at 5 µM; 21% of 96,000 active; AID 778, 2007;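 active means CYP2C19 inhibition above a set limit at 5 µM in the primary screen, cut at about 50% in these data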;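 further: plate controls were negative control wells for no effect and 2.5 mM tranylcypromine positive control for full effect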
PostGolgi yeast – phenotypic screen on post-Golgi transport, primary screen; AID 739, 2007; 0.9% of 98,000 active; post-Golgi transport phenotypic cell assay; inhibition, % at 10 µM;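 further: yeast cells grown in 1536-well plates; yeast grown about 18 h at 30C before absorbance read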
CYP2C9 act – human CYP2C9 activators, primary screen, biochemical, luminescence; Cytochrome P450 2C9 (Homo sapiens), P11712; recombinant CYP2C9, luciferin-H conversion; hits give high values; factor 1 = untreated enzyme, 0 = blocked; activation factor at 5 µM; 1.4% of 96,000 active;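 active means activation factor of 2 or more for CYP2C9 at a 5 µM dose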;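 further: 0 = sulfaphenazole-blocked wells and 1 = vehicle-only wells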
CYP2C19 act – human CYP2C19 activators, primary screen, biochemical, luminescence; 96,000 tested, under 10 active; recombinant CYP2C19, luciferin-H EGE luminescence; hits give high values; 0 = fully inhibited enzyme, 1 = untreated enzyme; AID 1025, 2008; activation factor at 5 µM;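 active means activation factor of at least 2 at 5 µM in the primary screen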;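 further: 0 = wells with 2.5 mM tranylcypromine and 1 = vehicle-only wells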
* = called active by the depositor; . = no result given; ! = a repeat was not active. The list is not random: actives were taken first. Their share in the collection is about 32%. Unless noted, no stated cut-off is given here; in the data, active means inhibition above about 30%; inactive means the rest.

SMILES	CYP2C9 inhib	PostGolgi ctrl	CYP2C19 inhib	PostGolgi yeast	CYP2C9 act	CYP2C19 act
Cn1cccc1C(=O)C(=O)Nc1ccccc1	-26	4	49	0	1.3	0.5
CS(=O)(=O)N(CC(=O)NCc1cccnc1)Cc1ccc(Cl)cc1	54*	-9	97*	-8	0.5	0
O=C(O)c1cccc(CSc2nc(-c3ccc(Cl)cc3)cc(C(F)(F)F)n2)c1	-8	6	-16	-1	1.1	1.2
O=C(OCc1ccccc1)c1cccc(-c2nnn(Cc3ccccc3)n2)c1	63*	-1	23	8	0.4	0.8
CCCCC(CC)C(=O)Nc1ccccc1C#N (stereo unspecified)	43	17	53*	-4	0.6	0.5
CN(C)c1cccc(-c2nnc(SCCCC#N)o2)c1	-9	21	13	-3	1.1	0.9
CCOc1cc(S(=O)(=O)NCCN2CCOCC2)c(C)cc1C	-106	-9	75*	-1	2.1*	0.2
CCOc1ccc2c(C)c(C)c(=O)oc2c1OCC	-152	11	51*	-9	2.5*	0.5
CCOc1ccc(-c2nnn(CC(=O)NCc3cccs3)n2)cc1	8	-4	44	-17	0.9	0.6
N#CC(Nc1ccccc1)c1ccccc1OCc1ccccc1 (stereo unspecified)	89*	6	86*	3	0.1	0.1
COc1cc(OC)cc(OCC(O)Cn2ccnc2)c1 (stereo unspecified)	91*	9	98*	-2	0.1	0
CC(C)CCN1C(=O)c2ccc(-c3nc4ccccc4c(=O)o3)cc2C1=O	27	6	15	0	0.7	0.8
Cc1ccc(C)c(NS(=O)(=O)c2cc(C(=O)NCCC3=CCCCC3)ccc2C)c1	24	14	-5	-8	0.8	1.1
CSc1ccccc1NC(=O)CN(c1cc(C)cc(C)c1)S(C)(=O)=O	71*	4	58*	10	0.3	0.4
COc1ccc(/C=N/NC(=O)c2ccc(Cn3cc([N+](=O)[O-])cn3)o2)c(OC)c1C	-7	6	-14	-2	1.1	1.1
COC(=O)c1[nH]c2ccc(C)cc2c1NS(=O)(=O)c1ccc(F)c(C)c1	52*	15	76*	-8	0.5	0.2
CCOC(=O)C1CCN(S(=O)(=O)c2c(C)n[nH]c2C)CC1	90*	2	88*	-3	0.1	0.1
CCCCn1c(Oc2ccc(C(=O)OC)cc2)nc2c1c(=O)n(C)c(=O)n2C	42	.	30	.	0.6	0.7
O=C(c1ccc(S(=O)(=O)N2CCCC2)cc1)N1CCN(Cc2ccc3c(c2)OCO3)CC1	63*	9	47	4	0.4	0.5
Cc1ccc(NC(=O)c2c(Cl)n(C)c3ccccc23)cc1	-112	16	26	-7	2.1*	0.7
Cc1ccc(-c2nnn(CC(=O)NC3CCCc4ccccc43)n2)cc1 (stereo unspecified)	16	-3	29	-2	0.8	0.7
CCCCN(C(=O)NC(=O)Nc1ccccc1OC)S(C)(=O)=O	34	10	27	2	0.7	0.7
Cc1noc(C)c1CSc1ccccc1C(=O)N1CCN(c2ccccc2)CC1	.	26	.	-1	.	.
O=C(NCc1ccccc1)C12CN(Cc3ccccc3)CC1C(c1cccc([N+](=O)[O-])c1)=NO2 (stereo unspecified)	38	10	74*	-5	0.6	0.3
COc1ccc2nc(C)cc(SCC(=O)O)c2c1	38	7	50*!	6	0.6	0.5
SMILES	CYP2C9 inhib	PostGolgi ctrl	CYP2C19 inhib	PostGolgi yeast	CYP2C9 act	CYP2C19 act
CC1Cc2ccccc2N1S(=O)(=O)c1cccc(C(=O)NC2CC2)c1 (stereo unspecified)	-70	5	36	9	1.7	0.6
CS(=O)(=O)N(CC(=O)N1CCCC1)c1cccc(Cl)c1	6	4	57*	1	0.9	0.4
Brc1ccc(-c2cnc(-c3cccs3)o2)cc1	59*	19	31	3	0.4	0.7
CCOc1ccc(NC(=O)CNC(=O)c2cn(-c3ccccc3OC)c(=O)c3ccccc23)cc1	88*	-5	86*	-2	0.1	0.1
Nc1ncn(C23CC4CC(CC(C4)C2)C3)n1	6	5	1	-3	0.9	1
O=C1c2ccccc2C(=O)N1CCCCSc1nnnn1-c1ccccc1	51*	14	48	2	0.5	0.5
COc1ccc(N2C(=O)CC(N3CCN(c4ccc(S(=O)(=O)N5CCCC5)cc4)CC3)C2=O)cc1 (stereo unspecified)	2	-10	4	-6	1	1
CCOc1ccc2nc(Cl)c(/C=C/C(=O)c3ccco3)cc2c1	53*	16	33	-11	0.5	0.7
CC(C)n1c(SCC(=O)c2ccc3c(c2)OCCO3)nc2c1c(=O)n(C)c(=O)n2C	26	.	14	.	0.7	0.9
Cc1csc2ncc(C(=O)Nc3ccon3)c(=O)n12	.	41*	.	2	.	.
Cc1occc1C(=O)NCCCc1ccccc1	26	9	40	-5	0.7	0.6
CCN(CC)C(=O)CSc1nnc(-n2nc(C)cc2C)c2ccccc12	37	1	2	-5	0.6	1
CCOC(=O)/C(=N/Nc1ccccc1)c1csc(Nc2ccccc2)n1	44	14	7	-2	0.6	0.9
CC1NC(=O)NC1CCCCC(=O)O (stereo unspecified)	-4	-16	-4	-9	1	1
CCc1ccc(C(C)NC(=O)C2(C)CC2(Br)Br)cc1 (stereo unspecified)	71*	-3	90*	-5	0.3	0.1
Cc1ccc(C(=O)NN(C)c2nc3ccccc3nc2C(F)(F)F)cc1	-63	-3	30	8	1.6	0.7
CC1CCCN(c2nc3c(c(=O)[nH]c(=O)n3C)n2Cc2ccccc2Cl)C1 (stereo unspecified)	17	34*	-12	2	0.8	1.1
CCCCN(C(=O)NC(=O)Nc1cc(C)ccc1C)S(C)(=O)=O	56*	26	35	2	0.4	0.7
COc1ccc(NC(=O)NCc2ccncc2)cc1	60*	-1	31	-3	0.4	0.7
CSc1cccc(NC(=O)CN(C)S(=O)(=O)c2ccc(C)cc2)c1	-18	1	52*	-1	1.2	0.5
CCOc1ccccc1N1CCN(CC(O)COc2ccc3c(C)cc(=O)oc3c2)CC1 (stereo unspecified)	15	-3	20	8	0.9	0.8
Cc1ccccc1-n1nnnc1SCc1ncc(-c2ccccc2)o1	82*	14	31	0	0.2	0.7
Cc1ccc(-c2cc(C(F)(F)F)n3nc(C(=O)NCCCn4ccnc4)cc3n2)cc1C	80*	15	88*	-3	0.2	0.1
